Compounds with a hit are over-represented: about 12% of the library has one in this group of screens.
NS1 inh – influenza NS1 inhibition; AID 2326; Potency, µM (titrated, usually from 46.1 µM), for the others: at the top dose activity, positive = more growth; 270,000 compounds, 0.4% hits; further: potency means the concentration at half of the fitted maximal effect; actives are rising curves; nearly all actives have a fitted effect of over 50% in size
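Growth recovery, yeast-based: influenza A NS1 expressed in S. cerevisiae causes slow growth, and suppressors are detected by OD600. The parent strain without NS1 is used as positive control.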
CHX counter – affects cycloheximide protein synthesis inhibition readout, counter-screen; cell reporter, cycloheximide protein synthesis inhibition counterscreen; max response, %; 300,000 compounds, 12% hits; AID 2314; in the data active means max response mostly above about 13%, no sharp cut-off; inactive means mostly below about 14%; further: read at 38.3 µM for the half of the compounds with a filed dose; 0% is about no effect
Shiga inhibitor – Shiga toxin inhibition | Vero cells, Shiga toxin protein synthesis inhibition reporter | AID 2315 | 290,000 compounds, 9.2% hits | inhibition, % at 38.7 µM; in the data active means inhibition mostly above about 28%, no sharp cut-off; inactive means mostly below about 43%; further: 0% is about no effect
SARS PLpro yeast – inhibitors of SARS-CoV papain-like protease in yeast; S. cerevisiae expressing SARS-CoV PLpro, growth rescue; Potency, µM (series often up to 32.9 µM), without a hit: at the top dose activity, positive = growth rescue, usual class: activators; 330,000 compounds, 0.19% hits; further: potency means the concentration at half of the fitted maximal effect; 0% is about no effect; nearly all actives have a fitted effect of over 55% in size
* hit, by the source's call; ? = inconclusive; · = no result shown. Unless noted, the call rests on the fitted dose curve.

SMILES | NS1 inh | CHX counter | Shiga inhibitor | SARS PLpro yeast
Cc1cccc(-n2ncc3c(N(C)C4CCCCC4)ncnc32)c1 | -2.1% | 90.1* | 127.4* | -0.2%
COc1ccc(-n2c(C)cc(/C=C3\SC(=S)N(Cc4ccco4)C3=O)c2C)cc1 | 7.4% | -2.0 | -5.0 | -0.4%
COc1ccc(OCc2cc(C(=O)N3C[C@H]4CC[C@H]3C4)no2)c(Cl)c1 | -33.6% | 36.0* | 88.4* | ·
NC(=O)C1CCN(C(=O)CCSc2ccc(Cl)cc2)CC1 | 0.5% | 24.8 | 27.5 | -0.5%
O=C1OC(/C(=C\Nc2ccccc2)[N+](=O)[O-])c2ccccc21 (centres undefined) | -88.0% | 1.1 | -9.5 | -5.9%
CCOC(=O)CN1N=C(/C=C/c2ccc(C)cc2)CCC1=O | -2.0% | 21.2 | 46.9* | 5.6%
COC(=O)CNC(=O)COC(=O)/C=C/c1cccs1 | -1.1% | 1.2 | 32.5 | 0.6%
O=C(COC(=O)c1ccc(S(=O)(=O)Nc2ccccc2)cc1)NCCC1=CCCCC1 | 10.0% | -1.3 | -7.1 | -14.1%
CC1CCCCN1C(=O)COC(=O)/C=C/c1ccc2ccccc2n1 (centres undefined) | · | 47.8* | 47.7* | 0.5%
C/C=C(/C)C(=O)O[C@H]1CC(C)=CC(=O)[C@@]2(C)CC[C@@](O)(C(C)C)[C@H]12 | · | -5.0 | -5.6 | ·
COc1ccc(Nc2ccc(OC)cc2)cc1 | -4.3% | 45.6* | 86.6* | -2.5%
COc1cccc(/C=N/NC(=O)c2cnccn2)c1 | -8.4% | 75.4* | 86.0* | 1.8%
CC(C)(C)c1ccc(C(=O)N2CCC(C(=O)c3ccccc3)CC2)cc1 | -11.7% | -1.8 | -3.4 | 0.3%
Clc1ccc(Cn2nnc(-c3ccccc3)n2)cc1 | -10.5% | 28.4* | 57.4* | -34.4%
CCc1nnc(NS(=O)(=O)c2ccc(NCc3cc(Br)ccc3O)cc2)s1 | 10.6% | 1.4 | -6.1 | 4.1%
O=C(CSc1nc(O)c(C2CCCCC2)c(=O)[nH]1)NCC1CCCO1 (centres undefined) | 10.3% | 29.0* | 66.3* | -22.2%
CCc1cccc(NC(=O)C2CCCN2S(=O)(=O)c2ccc3c(c2)CC(C)N3C(C)=O)c1 (centres undefined) | 2.8% | 3.8 | 13.1 | 3.9%
CC(C)C(=O)N1CCN(c2ccc(NC(=O)c3ccc4c(c3)OCCO4)cc2Cl)CC1 | -3.7% | -2.1 | -12.0 | -3.2%
N#CCSc1ncnc2ccccc12 | -2.3% | 1.1 | -4.5 | 0.4%
Cn1c(=O)[nH]c(=O)c2c1nc1n2CC(O)CN1c1ccccc1 (centres undefined) | 0.8% | -3.1 | -6.6 | 10.6%
Clc1ccc(-c2cnc(Oc3ccccc3)nc2)cc1 | -3.5% | 73.6* | 162.8* | 7.1%
Cc1sc2nc(CN3CCCC3)nc(N3CCN(S(=O)(=O)c4cccc(F)c4)CC3)c2c1C | · | · | · | 5.7%
Cc1ccc(N/N=C2\CS(=O)(=O)N(C)c3ccsc32)cc1 | · | 51.1* | 65.7* | -2.5%
O=c1[nH]ncc(N/N=C\c2ccc(O)cc2O)c1Cl | · | -1.2 | -7.4 | 0.3%
CC(Oc1ccccc1)C(=O)OCC(=O)NC(=O)NCc1ccco1 (centres undefined) | -16.1% | 1.5 | -2.1 | -10.9%
SMILES | NS1 inh | CHX counter | Shiga inhibitor | SARS PLpro yeast
O=C(O)c1ccccc1N/N=C\c1ccnc2ccccc12 | 4.8% | 28.3* | 43.1 | 0.6%
CCOn1c(=O)c(-c2cc3ccccc3o2)[n+]([O-])c2ccccc21 | -0.4% | 47.3* | 163.4* | -2.8%
Cc1ccc(C(=O)Nc2ncn[nH]2)cc1 | -10.4% | -1.9 | -14.6 | 0.4%
Cc1cc(C)nc(NS(=O)(=O)c2ccc(N/C=C/C(=O)c3ccc(Cl)cc3)cc2)n1 | -11.0% | 11.4* | 19.9 | 11.5%
Cc1c(Br)c([N+](=O)[O-])nn1CC(=O)N1CCN(C23CC4CC(CC(C4)C2)C3)CC1 | 5.8% | 0.9 | 9.9 | -9.1%
COc1ccc2oc(C(=O)NC3CCCCC3)c(C)c2c1 | 11.8% | 47.2* | 113.8* | -0.3%
Cc1nc2ccc(NC(=O)CCC3CCCC3)cc2s1 | -18.6% | 45.1* | 96.8* | -11.0%
O=C(O)c1cccc(N2C(=O)CSC2=S)c1 | 0.9% | 18.5* | 37.1 | -1.3%
CCOC(=O)C1CCN(c2ncnc3c2cnn3-c2ccccc2)CC1 | -13.7% | 18.4* | 37.2 | -2.5%
COC(=O)c1ccc(NC2=C(Cl)C(=O)OC2OC(=O)c2ccccc2)cc1 (centres undefined) | · | 41.7* | 36.4 | -5.4%
Cc1cccc(C(=O)NNC(=O)c2ccc(Cl)cc2)c1O | -20.1% | 30.4* | 79.0* | -6.5%
Cc1ccc(OCc2cc(C(=O)N3CCN(C)C[C@@H]3c3ccccc3)no2)cc1C | -27.9% | 74.8* | 122.6* | -0.1%
CN1CCCN(S(=O)(=O)c2cccc(C(F)(F)F)c2)c2nc3ccccc3nc21 | · | · | · | -0.2%
CCOc1ccc(C(=O)NC(=S)Nc2ccccn2)cc1[N+](=O)[O-] | 4.7% | 15.1* | 30.6 | -2.1%

Assay outcomes: PubChem, National Center for Advancing Translational Sciences (NCATS)
